Data as given in PubChem BioAssay (NCI).
Compounds without any hit were thinned out: in the full panel of roughly 83,000, 20% have a hit.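 Single-dose data. Exposure time 48 hours. Values below 10 considered active.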 Values without a mark were called inactive. The source made the active and inactive calls.

test system: HT29 colon; test: NCI-60 one-dose screen, 48 h (100 = growth as untreated, 0 = no growth, -100 = all killed); conditions: 10 µM

Compound | growth
CCCCCCCCCCCC(=O)NCCCN(C)C | 65.5%
Nc1ccc(C2=CC(c3ccc(Cl)cc3)N3C=CSC3=N2)cc1 (stereo not drawn) | -42.9% (active)
CC(=O)n1nc(C(=O)OC(C)(C)C)c2cc(F)c(F)cc21 | 100%
COC(=O)c1c(C)nc(Nc2nc3ccccc3s2)nc1-c1ccc(Cl)cc1Cl | 114%
O=C(O)CCCCSCCCCC(=O)O | 90.4%
COc1cc(-c2nc3ccc(C)cc3[nH]2)ccc1OCC(=O)N=Nc1c(O)[nH]c2ccccc12 | -77.1% (active)
CC1=CSC2=NC(c3ccc(Cl)c(Cl)c3)=CC(c3ccc(Cl)cc3)N12 (stereo not drawn) | 101%
COc1ccc(Nc2ccnc(N3CCN(c4ccnc5cc(Cl)ccc45)CC3)n2)cc1 | -6.34% (active)
Cn1cnc([N+](=O)[O-])c1/C=C1\Oc2ccc(Cl)cc2C1=O | 78.4%
CCOC(=O)Cn1nnc(-c2ccc(OCc3ccccc3F)cc2)n1 | 92.4%
COc1ccc(/C(CS(=O)(=O)c2ccccc2)=N\O)cc1 | 106%
COc1ccc(S(=O)(=O)Nc2cc(/C=C\c3cc(OC)c(OC)c(OC)c3)ccc2OC)cc1 | -13.4% (active)
COc1ccc2nc(C)cc(Nc3ccc(Cl)cc3)c2c1 | 116%
COc1cc(-c2nc3ccc(C)cc3[nH]2)ccc1OCc1nnc(-c2ccc(CC(C)C)cc2)o1 | 73.3%
Cc1noc(C)c1-c1ccc2nc(NC(=O)[C@H]3CCN(C#N)C3)cn2c1 | 78.1%
COc1ccc(COC(=O)CC(C)C)cc1 | 96.1%
Cc1ccc(-n2nnc3c(sc4ccccc43)c2=O)cc1 | 5.36% (active)
Nc1ccn([C@@H]2O[C@H](COP(=O)(O)O[C@@H]3C[C@H](n4cc(F)c(=O)[nH]c4=O)O[C@@H]3COP(=O)(O)O[C@@H]3C[C@H](n4cc(F)c(=O)[nH]c4=O)O[C@@H]3COP(=O)(O)O[C@@H]3C[C@H](n4cc(F)c(=O)[nH]c4=O)O[C@@H]3COP(=O)(O)O[C@@H]3C[C@H](n4cc(F)c(=O)[nH]c4=O)O[C@@H]3COP(=O)(O)O[C@@H]3C[C@H](n4cc(F)c(=O)[nH]c4=O)O[C@@H]3COP(=O)(O)O[C@@H]3C[C@H](n4cc(F)c(=O)[nH]c4=O)O[C@@H]3COP(=O)(O)O[C@@H]3C[C@H](n4cc(F)c(=O)[nH]c4=O)O[C@@H]3COP(=O)(O)O[C@@H]3C[C@H](n4cc(F)c(=O)[nH]c4=O)O[C@@H]3COP(=O)(O)O[C@@H]3C[C@H](n4cc(F)c(=O)[nH]c4=O)O[C@@H]3COP(=O)(O)O[C@@H]3C[C@H](n4cc(F)c(=O)[nH]c4=O)O[C@@H]3COP(=O)(O)OCCOCCOCCOCCOCCOCCO)[C@H](O)C2O)c(=O)n1 (stereo partly drawn) | 47.1%
COc1ccc(-c2nnc(COc3ccc(NC(=O)Nc4cccc(C(F)(F)F)c4)cc3F)o2)cc1 | 66.8%

Compound | growth
Fc1ccc(Nc2ccnc(N3CCN(c4ccnc5cc(Cl)ccc45)CC3)n2)cc1 | 22.3%
CCOC(=O)c1cc(-c2ccccc2)nc(N)n1 | 119%
CC1(CO)CCCC12OCCO2 (stereo not drawn) | 98.6%
CCc1c(C)[nH]c(=O)c(C(N)=O)c1C#N | 96.6%
CCOc1ccc2c(c1)CC[C@@H]1[C@@H]2CC[C@]2(C)[C@@H](O)[C@@H](O)C[C@@H]12 | 109%
COc1ccc(OC)c([N+](=O)[O-])c1C=O | 55.6%
CCOC(=O)Nc1ccc2c(c1)C(=O)N(CC)c1ccccc1O2 | -3.19% (active)
Cc1ccc(C)c2c1sc1nc3n[nH]c(N)c3c(=N)n12 | 111%
c1ccc(CC(NCCNC(Cc2ccccc2)c2ccccc2)c2ccccc2)cc1 (stereo not drawn) | -27.7% (active)
Cc1ccc2nc(-c3ccc(OCC(=O)N=Nc4c(O)[nH]c5ccccc45)cc3)[nH]c2c1 | 41.2%
COc1ccc2c(=O)cc(C(Cl)(Cl)Cl)oc2c1 | -41.8% (active)
c1ccc(OCCC[P+](c2ccccc2)(c2ccccc2)c2ccccc2)cc1 | 4.29% (active)
COc1cc(CSc2nc3ccc(C)cc3c(=O)n2Cc2ccccc2)cc(OC)c1OC | 10.5%
C[N+]1=C(/C=C/c2ccc(I)cc2)C(C)(C)c2ccccc21 | 97.2%
COc1ccccc1S(=O)(=O)Nc1ccc2c(c1)CN(C)C(=O)N2 | 22.8%
CCC(O)c1ccc(Br)cc1NC(=O)c1cccc(Cl)c1 (stereo not drawn) | 83.7%
CCCCn1c(=O)[nH]c(N)c(C(c2ccc(Cl)cc2)c2c(N)[nH]c(=O)n(CCCC)c2=O)c1=O | 24.6%
COc1ccc(C(=O)/C=C/c2cc(-c3ccc4c(c3)OCO4)n[nH]2)cc1OC | 36.4%
COc1ccc2oc(=O)cc(C(c3ccc[nH]3)c3ccc[nH]3)c2c1 | -10.5% (active)
